Assay outcomes deposited in PubChem by several laboratories.
ABCB6 inh 2 – inhibitors of human ABC transporter ABCB6. Q9NP58. K562-ABCB6 porphyrin accumulation, flow cytometry, 1 h; hits give low values. fluorescence ratio to DMSO, % at 10 µM. actives 0.19% (n = 360,000). AID 602162;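 active = fluorescence ratio to DMSO below 75%, the collection mean minus 3 SD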;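 also: signal is porphyrin accumulated inside mitochondria; 100% equals median channel fluorescence of DMSO control wells; lower ratio means ABCB6 inhibition with less porphyrin fluorescence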
ANO1 block – mouse TMEM16A channel inhibition, primary screen; AID 588511; actives 1.2% (n = 310,000); normalized B-score (activity score, 25-100; higher = stronger inhibition) at 10 µM; HEK293 TMEM16A/YFP iodide influx fluorescence, ionomycin; Q8BHY3;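 active = ratio plate-corrected score three or more library SD toward inhibition, starting fluorescence score within five deviations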;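 also: score derived from kinetic fluorescence span divided by baseline fluorescence per well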
Target sequence (Q8BHY3 whole entry, looked up): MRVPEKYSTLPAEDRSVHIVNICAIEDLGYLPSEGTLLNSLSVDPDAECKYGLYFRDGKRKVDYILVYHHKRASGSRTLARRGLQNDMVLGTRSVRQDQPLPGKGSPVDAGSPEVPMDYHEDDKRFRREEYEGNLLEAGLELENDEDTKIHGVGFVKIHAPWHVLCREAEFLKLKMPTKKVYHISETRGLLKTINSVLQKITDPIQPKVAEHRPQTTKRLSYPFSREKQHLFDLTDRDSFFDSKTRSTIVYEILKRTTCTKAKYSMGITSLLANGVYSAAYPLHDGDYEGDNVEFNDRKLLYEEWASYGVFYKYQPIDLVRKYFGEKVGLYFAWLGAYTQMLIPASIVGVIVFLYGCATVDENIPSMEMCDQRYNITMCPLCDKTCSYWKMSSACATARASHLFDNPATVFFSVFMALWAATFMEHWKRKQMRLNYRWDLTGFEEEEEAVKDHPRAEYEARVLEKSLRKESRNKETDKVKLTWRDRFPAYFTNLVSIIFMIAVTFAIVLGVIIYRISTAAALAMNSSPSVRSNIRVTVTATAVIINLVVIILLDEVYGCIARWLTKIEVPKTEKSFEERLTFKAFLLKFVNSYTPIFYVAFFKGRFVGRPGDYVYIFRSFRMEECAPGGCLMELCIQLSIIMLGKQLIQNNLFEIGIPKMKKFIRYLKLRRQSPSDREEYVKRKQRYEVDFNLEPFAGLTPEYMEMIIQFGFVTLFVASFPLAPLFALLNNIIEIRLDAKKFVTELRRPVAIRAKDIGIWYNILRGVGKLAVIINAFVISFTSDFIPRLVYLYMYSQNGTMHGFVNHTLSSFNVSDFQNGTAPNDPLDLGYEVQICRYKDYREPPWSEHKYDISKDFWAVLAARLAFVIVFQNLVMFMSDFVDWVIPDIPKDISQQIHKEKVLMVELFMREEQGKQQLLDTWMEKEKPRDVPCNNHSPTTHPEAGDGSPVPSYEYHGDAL
hiPSC survival – increases survival of single human iPS cells. survival enhancement, % at 20 µM. hiPSC single-cell survival, ATPlite luminescence; 100% = ROCK inhibitor wells, 0% = DMSO. actives 0.044% (n = 360,000); in the data active = survival enhancement above about 18%;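 also: cells exposed to compounds for 16 hours before the ATP read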
DAGLB inh – blocks human DAGLB lipase activity. HEK293T DAGLB membrane lysate, EnzChek fluorogenic substrate. Q8NCG7. inhibition, % at 5.17 µM. actives 0.059% (n = 340,000); in the data active = inhibition above about 34%;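 also: 0% = enzyme with vehicle and 100% = wells lacking enzyme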
TMEM16A act – mouse TMEM16A channel activation, primary screen. Q8BHY3. AID 623877. actives 0.3% (n = 340,000). HEK293 TMEM16A/YFP-H148Q/I152L, iodide quench fluorescence; hits give low values. B-score at 10 µM;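 active = fluorescence-ratio B-score plate-corrected deviation score at least 3 library SD below zero, with starting fluorescence score within 5 deviations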;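 also: channel opened by trigger with iodide after compound preincubation; score built on the fluorescence ratio of max minus min over baseline; more negative score means more quench and so TMEM16A activation or potentiation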
TMEM16A reconf – re-confirmation of mouse TMEM16A chloride channel inhibitors; actives 39% (n = 2,300); HEK293 TMEM16A/YFP-H148Q, iodide quench fluorescence; ionomycin added to raise cell calcium; AID 652189; inhibition, % at 10 µM; shares compounds with ANO1 block;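 active = mean duplicate percent inhibition, scaled so buffer wells are 0 and the reference blocker 100, over three buffer SD above buffer mean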
TMEM16A Ca cntr – counter-screen for TMEM16A inhibitors: effect on calcium mobilization; shares compounds with ANO1 block; TMEM16A/YFP HEK293, Fluo4 calcium mobilization; calcium response (% of ionomycin), % at 10 µM; actives 2% (n = 2,300);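 active = duplicate-averaged calcium signal over 20% of the ionomycin maximum, relative to buffer baseline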;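 also: each well's signal is peak minus trough fluorescence divided by its pre-addition baseline; 0% = buffer wells and 100% = ionomycin wells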
Parental YFP cnt – acts in parental YFP-HEK293 cells lacking TMEM16A, counter-screen. shares compounds with ANO1 block. iodide YFP quench, ionomycin. YFP ratio F(max-min)/F0 at 10 µM. 2,300 tested, under 10 active;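 active = yellow fluorescent protein signal ratio exceeding the buffer control mean by over 5 SD of those controls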;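 also: ratio is mean of duplicate wells from kinetic YFP trace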
ClC-1 inh – blocks the rat ClC-1 voltage-dependent chloride channel; 2,300 tested, under 10 active; ratio percent, % at 10 µM; shares compounds with ANO1 block; CHO ClC-1-YFP, iodide influx fluorescence quench; iodide control reads 0, buffer control 100;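 active = duplicate-mean ratio percent above the mean of iodide-only control wells, which defines zero, plus 5 of their SD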;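 also: higher percent means stronger block of ClC-1 iodide influx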
Active calls of the source: *; i = inactive; x = no result shown. Only some compounds are listed: those with a hit (about 1.5% of all), similar ones and a draw of the others.

SMILES	ABCB6 inh 2	ANO1 block	hiPSC survival	DAGLB inh	TMEM16A act	TMEM16A reconf	TMEM16A Ca cntr	Parental YFP cnt	ClC-1 inh
CCN(C(=O)COC(=O)c1cnc(C)cn1)C1CCS(=O)(=O)C1 (stereo unspecified)	97.0	i	-0.1	-0.8	i	x	x	x	x
COCCn1c(SCc2csc(-c3ccccc3)n2)nc2ccccc21	98.0	100*	0.5	-4.6	i	24.0%*	i	-0.965	-10.5
COc1cccc(-c2cc(C(=O)Nc3cc(C)on3)no2)c1	98.0	i	-0.9	-8.4	i	i	i	-1.05	-7.0
Nc1nc(CN2CCN(c3ccccc3F)CC2)nc(Nc2ccccc2)n1	93.0	i	-1.8	-2.0	i	x	x	x	x
COc1ccc(NC(=O)C(=O)NCCN2CCN(C(=O)c3cccc(Br)c3)CC2)cc1	96.0	i	0.3	-0.5	i	x	x	x	x
Fc1cccc(Cl)c1CSc1nnnn1-c1ccc2c(c1)OCO2	92.0	25*	-1.2	-5.7	i	i	i	-0.943	-7.0
Cc1ccc(S(=O)(=O)N2CCC(C(=O)OCc3ccccc3)CC2)cc1C	102.0	25*	-0.3	-8.3	i	i	i	-1.26	-6.0
COc1ccccc1C1CC(=O)Oc2cc(O)ccc21 (stereo unspecified)	99.0	x	0.6	-0.2	x	x	x	x	x
CC(=O)c1ccc(OCC(=O)Nc2cccc(C(=O)Nc3c(C)n(C)n(-c4ccccc4)c3=O)c2)cc1	95.0	x	1.3	2.5	i	x	x	x	x
COCCn1c(-c2ccc(Br)cc2)csc1=Nc1cccnc1	97.0	25*	0.4	-3.4	i	33.5%*	i	-1.01	-19.5
O=[N+]([O-])c1ccc(NC(=S)NCc2ccncc2)cc1	88.0	i	0.6	-1.7	i	x	x	x	x
Cc1cc(C)c(CN2CCN(CCCn3cnc(C(=O)Nc4ccc(C)c(C)c4)n3)CC2)c(C)c1	97.0	x	1.3	-1.8	x	x	x	x	x
Cn1c(=O)c(Cc2ccccc2)c(O)c2ccccc21	103.0	i	-0.7	-0.8	i	x	x	x	x
CCCC(CCC)C(=O)Nc1c[nH]c(=O)[nH]c1=O	103.0	100*	4.7	-0.8	i	i	i	-0.987	-21.5
Cc1ccc2nc(-c3ccccc3)c(-c3ccccc3)nc2c1	95.0	i	1.4	-3.5	i	x	x	x	x
Cc1nc(C)n(CC(C)C(=O)N2CCN(S(=O)(=O)c3ccccc3)CC2)n1 (stereo unspecified)	103.0	25*	-0.4	-1.1	i	i	i	-0.96	-3.0
CCN1CCN(c2oc(-c3ccccc3)nc2S(=O)(=O)c2ccc(C)cc2)CC1	98.0	x	0.4	0.0	i	x	x	x	x
COc1ccc(C2CC(c3ccccc3)=NN2S(=O)(=O)c2ccccc2)cc1 (stereo unspecified)	100.0	i	-0.2	-2.1	i	55.0%*	i	-0.845	2.0
CCOC(=O)C1=C(c2ccccc2)OC(N)=C(C#N)C1c1ccco1 (stereo unspecified)	99.0	25*	-0.2	-3.8	i	i	i	-0.863	-4.5
CCC(C)NC(=O)C1CCC(CNS(=O)(=O)c2ccccc2)CC1 (stereo unspecified)	100.0	i	-0.4	-1.3	i	i	i	-0.863	0.5
CCCCOc1ncnc2c1[nH]c1ccc(F)cc12	89.0	25*	-1.5	-5.0	i	i	i	-0.944	-20.0
